According to PubChem BioAssay (NCATS):
Several values for one entry are separate records, joined by “and”; a condition that tells them apart may be missing. Identical values can stand only once. Inconclusive results are not listed. The source holds several records for some structures; these can differ, active in one and inactive in another. Activity calls are given as the source filed them. Unless noted, calls follow the shape of the dose curve; as a rule, active = well fitted curve in the direction sought with a large enough effect; inconclusive = small, poorly fitted or top-dose-only effect, or another doubt; inactive = no such curve, though single readings can be large; an effect the other way counts as inactive or inconclusive.

Assays:
[1] = Cell Proliferation Assay against the TMD8 Cell Line (Caspase readout at 8 hrs) (AID 651713); also: potency is read from the fitted curve at half-maximal effect
Summary of the method: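 Luminescent caspase 3/7 assay; TMD8 cells, 8 h treatment at 37C, 5% CO2. Normalisation: DMSO 0%, 9.2 uM bortezomib 100%.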

[2] = qHTS for small molecule inhibitors of Yes1 kinase: Counter Assay (AID 686950);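 also: no kinase present so only ADP-Glo detection of a fixed ADP amount is tested; luminescence from ADP-Glo reporting ADP in a fixed ATP and ADP mixture; series mostly up to about 77 µM; 0% = DMSO wells with ATP plus ADP and -100% = ATP-only wells without ADP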
Summary of the method: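 ADP-Glo luminescence read after a 60 min room-temperature incubation of compound with an ATP/ADP mix (0.08 mM/0.02 mM) and no kinase, following a 20 min compound preincubation. Signal scaled between ATP+ADP (max) and 0.1 mM ATP-only (min) wells; Tris pH 7.5, Mg2+, DTT.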

[3] = qHTS assay for small molecule agonists of the antioxidant response element (ARE) signaling pathway (AID 651741; active = well fitted activation curve with a large enough effect in the signal ratio; the % refers to the signal ratio; also: potency is read from the fitted curve at half-maximal effect; as to activation: % of control where 0% means no effect)
Summary of the method: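 Agonist activity is measured as ARE-driven beta-lactamase expression in a stable HepG2 reporter line, using 16 h compound treatment at 37 C and a FRET substrate fluorescence readout after 2 h.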

[4] = qHTS assay for small molecule disruptors of the mitochondrial membrane potential - 1 hr assay (AID 651754; calls by dose curve; also: potency is read from the fitted curve at half-maximal effect; nearly all actives have a fitted effect of over 35% in size)
Summary of the method: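 In this qHTS format, a 1 hr compound treatment of HepG2 cells precedes Mito-MPS staining, and membrane potential is judged from aggregate (red) against monomer (green) fluorescence intensity.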

[5] = qHTS assay for small molecule disruptors of the mitochondrial membrane potential - 5 hr assay (AID 651755; calls by dose curve; also: potency is read from the fitted curve at half-maximal effect; nearly all actives have a fitted effect of over 40% in size)
Summary of the method: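 Membrane-potential dye readout: red aggregate (540 ex/590 em) versus green monomer (490 ex/535 em) fluorescence after 30 min dye loading, following 5 hr compound exposure at 37C of overnight-plated HepG2 cells.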

[6] = molecular target: Peroxisome proliferator-activated receptor alpha (Homo sapiens) (UniProt Q07869); test: qHTS assay for small molecule agonists of the peroxisome proliferator-activated receptor alpha (PPARalpha) signaling pathway (AID 651778); details: PathHunter PPARalpha complementation, chemiluminescence, 6 h; stronger effect = higher value; also: % of control where 0% means no effect
Sequence of Peroxisome proliferator-activated receptor alpha (Homo sapiens) (Q07869 whole entry, looked up): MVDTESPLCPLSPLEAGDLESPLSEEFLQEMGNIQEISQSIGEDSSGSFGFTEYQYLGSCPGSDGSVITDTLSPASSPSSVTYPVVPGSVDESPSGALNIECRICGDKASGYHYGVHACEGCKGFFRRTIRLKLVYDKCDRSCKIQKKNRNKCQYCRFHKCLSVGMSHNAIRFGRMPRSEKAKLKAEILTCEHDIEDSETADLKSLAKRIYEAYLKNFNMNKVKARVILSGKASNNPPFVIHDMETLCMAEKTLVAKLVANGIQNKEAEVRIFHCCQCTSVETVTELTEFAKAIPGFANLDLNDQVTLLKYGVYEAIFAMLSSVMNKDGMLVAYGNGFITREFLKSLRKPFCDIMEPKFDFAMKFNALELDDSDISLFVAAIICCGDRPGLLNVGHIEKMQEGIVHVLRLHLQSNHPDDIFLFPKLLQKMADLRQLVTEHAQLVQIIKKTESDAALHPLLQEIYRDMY
Summary of the method: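 Chemiluminescence from complemented enzyme reported PPARalpha activation in cells after 6 hr of compound treatment at 37 C. The detection reagent was incubated for 60 min at room temperature, and compounds were scored as agonists.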

[7] = molecular target: Arylsulfatase A (Homo sapiens) (UniProt P15289); test: qHTS screen for enhancers of Arylsulfatase A (ASA1): LOPAC Validation Assay (AID 720538); details: outcome: dose series up to 57.5 µM
Sequence of Arylsulfatase A (Homo sapiens) (P15289 whole entry, looked up): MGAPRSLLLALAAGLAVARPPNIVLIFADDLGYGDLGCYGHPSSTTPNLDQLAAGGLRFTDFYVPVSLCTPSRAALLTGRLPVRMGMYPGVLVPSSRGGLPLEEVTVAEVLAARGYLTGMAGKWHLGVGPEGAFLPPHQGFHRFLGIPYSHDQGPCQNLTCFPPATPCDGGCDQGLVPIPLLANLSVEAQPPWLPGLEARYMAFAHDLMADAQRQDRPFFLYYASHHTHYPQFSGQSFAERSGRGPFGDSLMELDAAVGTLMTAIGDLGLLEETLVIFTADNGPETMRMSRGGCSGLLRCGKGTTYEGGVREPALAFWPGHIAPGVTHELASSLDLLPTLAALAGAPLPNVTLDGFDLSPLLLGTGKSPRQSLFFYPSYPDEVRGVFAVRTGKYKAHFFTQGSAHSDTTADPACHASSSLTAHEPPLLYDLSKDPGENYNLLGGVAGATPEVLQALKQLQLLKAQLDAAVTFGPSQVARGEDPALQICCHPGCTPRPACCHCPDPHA
Summary of the method: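 Cell-based enhancement test: residual ASA activity in SV40-transformed I179S patient fibroblasts is measured by pNCS turnover (0.5mM final, 14h, room temperature) following 48h compound incubation; higher fluorescence indicates activation.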

[8] = qHTS for compounds that reverse cellular toxicity of Amyloid beta (A-beta) peptide in yeast: LOPAC Validation Assay (AID 720559);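 also: plate controls were DMSO for no effect and equimolar ferric chloride plus clioquinol rescue for full effect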
Summary of the method: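 Here, A-beta-toxic yeast grow with test compounds at 30 C for 48 hr before optical density at 600 nm is recorded; data are normalized against DMSO and the FeCl3-clioquinol control.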

[9] = qHTS for Activators of Parkin Expression: LOPAC Validation Assay (NLuc Reporter) (AID 720572; also: potency is read from the fitted curve at half-maximal effect)
Summary of the method: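 Compound effects on Parkin promoter activity were measured as NanoLuc luminescence after 24 h at 37 C. The neuronal reporter line also carried FLuc, which was read first. LOPAC compounds were tested at 7 concentrations, with normalization to DMSO (0%) and positive control (100%).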

[10] = qHTS for Activators of Parkin Expression: LOPAC Validation Assay (FLuc Reporter) (AID 720573; also: potency is read from the fitted curve at half-maximal effect)
Summary of the method: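 Readout is FLuc luminescence from neuronal reporter cells (Parkin promoter, FLuc plus NLuc) after 24 h compound exposure in dose response. Values normalized to neutral DMSO and positive-control compounds.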

[11] = qHTS assay for small molecule antagonists of the retinoid-related orphan receptor gamma (ROR-gamma) signaling pathway - cell viability counter screen (AID 720652; active = well fitted curve in the direction sought with a large enough effect in the repeat runs; an effect the other way counts as inactive or inconclusive;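 also: CHO reporter cells with doxycycline-induced ROR-gamma expression; series mostly up to about 92 µM; compound exposure lasted 16 hr before ATP read; % is scaled to controls: 0 for no effect and ±100 for the full control effect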)
Summary of the method: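 ATP-based viability readout in the ROR-gamma reporter CHO cells after 16 hr compound exposure under doxycycline induction.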

[12] = qHTS assay for small molecule agonists of the antioxidant response element (ARE) signaling pathway measured by Nrf2-dependant transcriptional activity - cell viability counter screen (AID 720653; active = well fitted curve in the direction sought with a large enough effect in the repeat runs; an effect the other way counts as inactive or inconclusive; also: % is scaled to controls: 0 for no effect and ±100 for the full control effect); details: ARE-bla HepG2 viability, CellTiter-Glo ATP luminescence, 16 h; max response: stronger effect = lower value
Summary of the method: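 Cytotoxicity counter screen: intracellular ATP quantified by CellTiter-Glo luminescence in the same ARE-bla HepG2 plates, after 16 h compound exposure and a 2 h beta-lactamase substrate step.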

[13] = molecular target: Hexokinase-4 (Homo sapiens) + Glucokinase regulatory protein (Homo sapiens) (UniProt P35557+Q14397); test: qHTS assay for inhibitors of recombinant human GCK-GKRP interaction: Diaphorase-coupled assay (AID 743205)
Sequence of Hexokinase-4 (Homo sapiens) + Glucokinase regulatory protein (Homo sapiens) (P35557 whole entry, looked up): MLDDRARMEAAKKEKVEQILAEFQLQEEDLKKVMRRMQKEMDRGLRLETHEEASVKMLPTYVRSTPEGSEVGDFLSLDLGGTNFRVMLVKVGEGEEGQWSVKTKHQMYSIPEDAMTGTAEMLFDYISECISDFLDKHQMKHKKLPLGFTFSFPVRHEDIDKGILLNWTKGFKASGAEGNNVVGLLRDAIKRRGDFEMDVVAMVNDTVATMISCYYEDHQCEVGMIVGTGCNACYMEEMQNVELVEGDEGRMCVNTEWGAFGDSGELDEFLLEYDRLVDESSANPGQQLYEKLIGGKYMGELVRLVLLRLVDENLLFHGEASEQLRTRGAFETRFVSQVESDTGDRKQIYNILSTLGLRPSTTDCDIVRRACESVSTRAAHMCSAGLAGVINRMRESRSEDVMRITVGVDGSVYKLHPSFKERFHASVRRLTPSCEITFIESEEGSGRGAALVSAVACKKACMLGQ
Sequence of Hexokinase-4 (Homo sapiens) + Glucokinase regulatory protein (Homo sapiens) (Q14397 whole entry, looked up): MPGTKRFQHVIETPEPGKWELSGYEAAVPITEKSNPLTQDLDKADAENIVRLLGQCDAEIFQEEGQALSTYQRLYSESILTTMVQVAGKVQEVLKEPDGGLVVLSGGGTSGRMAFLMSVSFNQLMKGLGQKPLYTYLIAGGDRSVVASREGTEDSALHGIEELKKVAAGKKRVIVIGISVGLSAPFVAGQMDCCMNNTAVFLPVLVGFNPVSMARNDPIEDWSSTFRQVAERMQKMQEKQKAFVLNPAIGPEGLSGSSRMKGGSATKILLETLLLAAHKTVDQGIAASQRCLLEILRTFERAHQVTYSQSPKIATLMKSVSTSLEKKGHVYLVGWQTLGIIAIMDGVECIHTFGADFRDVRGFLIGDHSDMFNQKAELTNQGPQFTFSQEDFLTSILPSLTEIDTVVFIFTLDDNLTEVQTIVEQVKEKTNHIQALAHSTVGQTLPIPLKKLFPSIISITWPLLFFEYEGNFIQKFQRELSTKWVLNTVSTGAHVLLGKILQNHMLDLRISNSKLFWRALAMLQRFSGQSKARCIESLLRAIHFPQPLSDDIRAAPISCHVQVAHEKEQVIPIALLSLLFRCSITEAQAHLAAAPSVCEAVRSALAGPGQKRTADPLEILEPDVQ
Summary of the method: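 Signal derives from resorufin generated by diaphorase, linked to GCK turnover of glucose (5 mM) and ATP (0.4 mM). Enzyme complex was added after a 20-minute compound preincubation and monitored for 30 minutes.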

[14] = molecular target: Tumor necrosis factor (Homo sapiens) (UniProt P01375); test: qHTS assay to identify small molecules that stimulate Tumor Necrosis Factor-alpha (TNF-alpha) secretion (AID 651757; active = well fitted curve in the direction sought with a large enough effect in the signal ratio; the % refers to the signal ratio; also: 0% is about no effect)
Sequence of Tumor necrosis factor (Homo sapiens) (P01375 whole entry, looked up): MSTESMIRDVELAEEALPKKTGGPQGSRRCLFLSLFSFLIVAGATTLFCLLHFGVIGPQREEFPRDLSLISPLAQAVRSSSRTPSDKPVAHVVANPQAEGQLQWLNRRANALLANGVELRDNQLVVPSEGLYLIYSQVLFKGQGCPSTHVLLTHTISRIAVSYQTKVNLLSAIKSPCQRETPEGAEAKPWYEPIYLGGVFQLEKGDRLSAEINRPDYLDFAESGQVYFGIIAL
Summary of the method: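 Using 3000 THP-1 cells per well, compounds and controls were applied for 17 hrs at 37 C. Detection followed with two labeled anti-TNF-alpha antibodies (cryptate donor, XL665 acceptor) for 3 hr at room temperature, measured by TR-FRET.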

[15] = qHTS assay for environmental chemicals that activate the Aryl hydrocarbon Receptor (AhR) signaling pathway (AID 651777); details: 1A2-DRE human hepatoma cells, luciferase, 24 h; activation: stronger effect = higher value; also: % of control where 0% means no effect; nearly all actives have a fitted effect of over 15% in size
Summary of the method: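 Following a 24 hr incubation with test chemicals at 37 C and 5% CO2, 1A2-DRE human hepatoma cells received One-Glo reagent; after 30 min at room temperature, luciferase output reflected CYP1A2 induction via AhR.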

[16] = molecular target: Nuclear receptor ROR-gamma (Homo sapiens) (UniProt P51449); test: qHTS assay for small molecule antagonists of the retinoid-related orphan receptor gamma (ROR-gamma) signaling pathway (AID 651802); also: nearly all actives have a fitted effect of over 60% in size; also: potency is read from the fitted curve at half-maximal effect
Sequence of Nuclear receptor ROR-gamma (Homo sapiens) (P51449 whole entry, looked up): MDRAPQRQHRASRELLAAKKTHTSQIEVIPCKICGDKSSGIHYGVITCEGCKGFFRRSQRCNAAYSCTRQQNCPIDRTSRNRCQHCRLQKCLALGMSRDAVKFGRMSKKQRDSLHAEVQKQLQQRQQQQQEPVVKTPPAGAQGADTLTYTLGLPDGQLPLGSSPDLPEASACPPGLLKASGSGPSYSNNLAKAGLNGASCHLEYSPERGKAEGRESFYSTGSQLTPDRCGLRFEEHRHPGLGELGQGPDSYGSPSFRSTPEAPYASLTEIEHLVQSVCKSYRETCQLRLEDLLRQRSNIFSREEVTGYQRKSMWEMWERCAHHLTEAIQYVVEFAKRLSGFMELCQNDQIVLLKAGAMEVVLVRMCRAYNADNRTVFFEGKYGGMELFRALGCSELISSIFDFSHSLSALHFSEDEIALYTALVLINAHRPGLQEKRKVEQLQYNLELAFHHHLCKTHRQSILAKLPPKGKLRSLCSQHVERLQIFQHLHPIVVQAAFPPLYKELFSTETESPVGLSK
Summary of the method: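 Doxycycline-induced reporter activity in engineered CHO cells (TET-inducible ROR, RORE-LUC) was measured by luminescence after 16hr compound exposure at 37C.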

[17] = qHTS assay for small molecule agonists of the antioxidant response element (ARE) signaling pathway measured by Nrf2-dependant transcriptional activity (AID 720636; active = well fitted curve in the direction sought with a large enough effect in the repeat runs; an effect the other way counts as inactive or inconclusive;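 also: HepG2 cells with an ARE-driven luciferase reporter; % of control where 0% means no effect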)
Summary of the method: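 ONE-Glo luminescence, read 30 min after reagent addition at room temperature, reflected ARE reporter activity in HepG2 cells that had been incubated with compound for 16 hr at 37 C in 1% dialyzed FBS.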

[18] = qHTS assay for small molecule activators of the p53 signaling pathway (AID 651743; active = well fitted activation curve with a large enough effect in the signal ratio, not every such curve was filed as active; the % refers to the signal ratio; also: series mostly up to about 92 µM; % of control where 0% means no effect); details: HCT-116 p53RE-bla, beta-lactamase FRET ratio, 16 h; stronger effect = higher value
Summary of the method: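 A beta-lactamase reporter under p53 response element control, stably carried by HCT-116 cells, reported pathway activation. Test compounds were applied for 16 hours at 37 C, and fluorescence was measured 2 hours after adding the B/G FRET substrate.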

[19] = qHTS assay to identify small molecules that stimulate interleukin-8 (IL-8) secretion (AID 651758; active = well fitted activation curve with a large enough effect in the signal ratio; the % refers to the signal ratio; also: 0% is about no effect)
Summary of the method: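 Secreted IL-8 measured homogeneously by TR-FRET (two labelled anti-IL-8 antibodies, 1-3 h at room temperature) after a 16 h, 37 C compound treatment of THP-1 cells at 2000 cells/well.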

COc1cc(N2CCC(N3CCN(C)CC3)CC2)ccc1Nc1ncc(Cl)c(Nc2ccccc2S(=O)(=O)C(C)C)n1
active: Potency [1] 23.5 µM
inactive: outcome [2]

O=c1cc(-c2ccc(O)cc2)oc2cc(O)cc(O)c12
inactive: max response [6] -4.82% and -0.91% | outcome [7] | outcome [8] | Potency [11] | max response [12] -5.98% and -9.88% | outcome [13]
active: Potency [3] 24.3 µM and 33.5 µM | Potency [4] 2.98 µM | Potency [5] 5.96 µM | Potency [9] 16.4 µM | Potency [10] 3.26 µM

O=C1NC(=O)C(c2ccccc2)(c2ccccc2)N1
34.4 µM (active) and inactive: Potency [3]
inactive: outcome [14] | activation [15] -0.809% and 0.125% and -0.632% | max response [6] -3.11% and -0.24% and -0.609% | Potency [16] | outcome [7] | outcome [8] | Potency [9] | Potency [10] | Potency [17] | Potency [11] | max response [12] -13.1% and -3.11% and 0.97% | outcome [13]

O=C(O)c1cc(O)c2c(c1)C(=O)c1cccc(O)c1C2=O
active: Potency [4] 8.41 µM | Potency [5] 5.31 µM | Potency [16] 37.6 µM
inactive: activation [15] 1.52% | max response [6] -6.2% | Potency [17] | Potency [11]

COc1ccc(C2CC(c3ccccc3)=NN2c2ccc(S(N)(=O)=O)cc2)cc1 (configuration not stated)
inactive: outcome [2]

CN(C)CCC(c1ccccc1)c1ccccn1 (configuration not stated)
active: Potency [3] 37.6 µM
inactive: activation [18] 1.39% | outcome [14] | activation [15] -0.0214% | max response [6] -0.672% | outcome [7] | outcome [8] | Potency [9] | Potency [10] | Potency [17] | Potency [11] | max response [12] -6.47% | outcome [13]

CCOC(CN1C(=O)[C@](CC(=O)Nc2ccc(C)cc2)(NC(=O)Nc2ccc(C)cc2)c2ccccc21)OCC
inactive: outcome [2]

O=C(O)Cc1cccc2ccccc12
inactive: Potency [3] | activation [18] -2.96% and -4.77% | outcome [14] | activation [15] 0.508% and -1.02% | max response [6] -0.727% and -1.42% | Potency [16] | Potency [17] | Potency [11] | max response [12] -3.63% and 1.79%

Cc1nc(N)sc1-c1ccnc(Nc2ccc(N3CCOCC3)cc2)n1
inactive: outcome [2]

CC(=O)c1ccc(S(=O)(=O)NC(=O)NC2CCCCC2)cc1
inactive: Potency [3] | activation [18] -2.83% and -1.75% | outcome [14] | activation [15] -0.49% and 0.0331% | max response [6] 9.98% and -1.51% | Potency [16] | outcome [7] | outcome [8] | Potency [9] | Potency [10] | Potency [17] | Potency [11] | max response [12] 2.45% and -5.62% | outcome [13]

CCCCC1C(=O)N(c2ccccc2)N(c2ccccc2)C1=O
inactive: Potency [3] | outcome [14] | outcome [19] | activation [15] -1.23% and 0.389% | max response [6] -2.74% and -1.79% | Potency [16] | outcome [7] | outcome [8] | Potency [10] | Potency [17] | Potency [11] | max response [12] 4.44% and 1.83% | outcome [13]

CCCNC(=O)NS(=O)(=O)c1ccc(Cl)cc1
inactive: Potency [3] | activation [18] -1.07% and -0.555% | outcome [14] | activation [15] 0.08% and -1.06% | max response [6] 5.97% and -0.845% | Potency [16] | outcome [8] | Potency [9] | Potency [10] | Potency [17] | Potency [11] | max response [12] 9.19% and -14.5% | outcome [13]

CCn1cc(C(=O)O)c(=O)c2ccc(C)nc21
inactive: Potency [3] | max response [6] -3.78% and -0.0141% | Potency [16] | outcome [7] | outcome [8] | Potency [9] | Potency [10] | Potency [17] | Potency [11] | max response [12] 11.7% and 3.46%

O=c1c(-c2ccc(O)cc2)coc2cc(O)ccc12
inactive: activation [18] -1.55% and 1.43% | outcome [14] | max response [6] 0.0671% and -0.373% | Potency [16] | outcome [7] | max response [12] -5.4% and -12% | outcome [13]
active: Potency [3] 27.3 µM and 42.2 µM | Potency [4] 18.8 µM | Potency [5] 21.1 µM

CC(C)OC(=O)C(C)(C)Oc1ccc(C(=O)c2ccc(Cl)cc2)cc1
inactive: activation [15] 2.52% | outcome [7] inactive; inhibitor; fitted 0.151 uM | max response [12] 3.55% | outcome [13]
